A selection: hits, their analogues and other compounds. The true share with any hit is near 9.2%.
ELG1 DNA repair: inhibitors of ELG1-dependent DNA repair in HEK293T cells | HEK293T ELG1-luciferase reporter, luminescence, 16 h; DNA damage induced by 5-fluorouridine | Potency, µM (doses to about 46.1 µM), without a hit: top-dose activity change, negative = inhibition, most hits filed as inhibitors | 330,000 compounds, 2.3% hits | AID 504467; also: % is scaled to controls: 0 for no effect and ±100 for the full control effect; nearly all actives have a fitted effect of over 55% in size
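Step one: seed 2,000 cells per well. Step two: pin-transfer compound or DMSO alongside 5-fluorouridine. Step three: incubate 16 hr, 37 °C, 5% CO2. Step four: add ONE-Glo, wait 30 min, read luminescence.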
ELG1 genotox: genotoxicity induction in ELG1-luciferase HEK293T cells; HEK293T ELG1-luciferase reporter, luminescence, 16 h; Potency, µM (series often up to 46 µM), for inactives: top-dose activity change, positive = activation, most hits filed as activators; 330,000 compounds, 1.3% hits; also: % of control where 0% means no effect; nearly all actives have a fitted effect of over 60% in size
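Quantitative HTS format in 1536-well plates. HEK293T ELG1-luciferase reporter cells receive test compound and are incubated 16 hr at 37 °C, 5% CO2; ONE-Glo added, 30 min room temperature, then luminescence read.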
SMN2 splice up: increases expression of the SMN2 splice variant | HEK293 SMN2-luciferase splicing reporter, luminescence, 30-36 h | 210,000 compounds, 2.8% hits | Potency, µM (series often up to 46.1 µM), for the others: at the top dose activity change, positive = activation, most hits filed as activators | AID 1458; also: % of control where 0% means no effect; nearly all actives have a fitted effect of over 55% in size
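qHTS luciferase splicing reporter: luminescence rises when SMN2 exon 7 is included in transfected HEK293 cells. Compound exposure lasted 30-36 h at 37C, with 4.5 mM final sodium butyrate as control, followed by a ONE-Glo read.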
NPC1 promoter act: activates the NPC1 promoter; Huh7 NPC1 promoter luciferase reporter, 24 h; Potency, µM (doses to about 9.22 µM), for inactives: at the highest dose activation, usual class: activators; 320,000 compounds, 2.4% hits; also: % of control where 0% means no effect; nearly all actives have a fitted effect of over 60% in size
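Quantitative HTS used a cell-based reporter: Huh7 cells stably bearing the NPC1 promoter upstream of luciferase were treated with compounds for 24 h, and promoter activation was read as luminescence.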
Rab9 prom act: activates the Rab9 promoter; Huh7 Rab9 promoter-luciferase reporter, luminescence, 24 h; AID 485297; Potency, µM (series often up to 9.22 µM), inactives show top-dose activation, negative = inhibition, actives largely listed as activators; 320,000 compounds, 2.8% hits; also: % of control where 0% means no effect; nearly all actives have a fitted effect of over 60% in size
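Luminescence from Amplite-detected luciferase (10 minutes, ambient) reports Rab9 promoter activation. Before that, stable Rab9-luciferase Huh7 cells (1500/well, reduced-serum OP-MEM I plus 10% FBS) were exposed to compound for 24 hours at 37C.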
FLuc counter: inhibits or activates purified firefly luciferase, miR-21 counter-screen; P08659; purified FLuc, Km substrates, luminescence inhibition; Potency, µM (series often up to 57.5 µM), for inactives: at the top dose activity change, negative = inhibition, hits mostly inhibitors; 360,000 compounds, 6.9% hits; AID 588342;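 also: plate controls were vehicle for no effect and reference inhibitor for full effect; nearly all actives have a fitted effect of over 55% in size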
Target sequence (P08659 whole entry, looked up): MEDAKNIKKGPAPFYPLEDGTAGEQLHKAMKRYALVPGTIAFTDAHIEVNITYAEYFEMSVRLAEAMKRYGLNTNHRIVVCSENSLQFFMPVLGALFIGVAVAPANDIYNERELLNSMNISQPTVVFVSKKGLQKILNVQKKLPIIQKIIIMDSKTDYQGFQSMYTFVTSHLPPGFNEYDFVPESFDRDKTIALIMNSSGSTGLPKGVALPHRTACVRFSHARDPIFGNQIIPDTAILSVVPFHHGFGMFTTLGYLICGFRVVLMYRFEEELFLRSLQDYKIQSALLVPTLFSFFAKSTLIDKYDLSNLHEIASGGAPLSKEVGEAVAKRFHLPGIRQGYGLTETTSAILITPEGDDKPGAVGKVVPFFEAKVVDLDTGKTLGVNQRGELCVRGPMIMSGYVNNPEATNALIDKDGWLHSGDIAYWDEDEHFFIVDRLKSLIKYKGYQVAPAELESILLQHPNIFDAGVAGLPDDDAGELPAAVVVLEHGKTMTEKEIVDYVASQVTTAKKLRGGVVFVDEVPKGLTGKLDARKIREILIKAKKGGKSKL
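Purified P. pyralis luciferase (10nM final) with 10uM D-luciferin and 10uM ATP (Km levels) in 50mM Tris acetate pH 7.5, 10mM Mg acetate, 0.01% Tween-20, 0.05% BSA; qHTS 6-point titration, ~60 µM downward; luminescence read.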
ELG1 FLuc counter: luciferase inhibition in cell-free luciferin readout for ELG1 hits | shares compounds with ELG1 DNA repair | cell-free firefly luciferase luminescence counter-screen, ViewLux | Potency, µM (top dose mostly 46.1 µM), inactives show at the highest dose activity change, negative = inhibition, usual class: inhibitors | 350 compounds, 3% hits | AID 624247; also: % is scaled to controls: 0 for no effect and ±100 for the full control effect
ELG1-Luc inh: human ELG1 repair inhibition, luciferase-tagged ELG1 confirmation; 670 compounds, 68% hits; shares compounds with ELG1 DNA repair; AID 624248; HEK293T ELG1-luciferase levels, luminescence; cells co-treated with 5-fluorouridine; Potency, µM (titrated, usually from 46.1 µM), for inactives: top-dose activity change, negative = inhibition, hits mostly inhibitors; also: % is scaled to controls: 0 for no effect and ±100 for the full control effect; nearly all actives have a fitted effect of over 55% in size
ELG1 MMS Luc: MMS-stimulated human ELG1 repair inhibition, confirmed. shares compounds with ELG1 DNA repair. HEK293T luciferase-tagged ELG1 level, MMS stimulated. Potency, µM (top dose mostly 46.1 µM), for inactives: top-dose activity change, negative = inhibition, actives largely listed as inhibitors. 670 compounds, 53% hits. AID 624249; also: % is scaled to controls: 0 for no effect and ±100 for the full control effect; nearly all actives have a fitted effect of over 60% in size
ELG1 5-FU: confirmation of ELG1 repair inhibitors: viability with 5FU; AID 624250; cell viability with 5-FU, ELG1-dependent repair; Potency, µM (doses to about 46.1 µM), inactives show at the top dose activity change, negative = viability loss, most hits filed as cytotoxic; 670 tested, under 10 active; shares compounds with ELG1 DNA repair;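 also: ELG1-luc HEK293T cells cotreated with 5-fluorouridine at 10 µM final; viability measured 16 h after compound addition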
ELG1 MMS cell: confirmation of ELG1 repair inhibitors: viability with MMS; shares compounds with ELG1 DNA repair; Cell viability with MMS, ELG1-dependent DNA repair; Potency, µM (series often up to 46.1 µM), for the others: at the highest dose activity change, negative = viability loss, hits mostly cytotoxic; 670 compounds, 33% hits;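 also: ELG1-luc HEK293T cells co-treated with 10 µM MMS; viability read 16 h after compound addition; % is scaled to controls: 0 for no effect and ±100 for the full control effect; nearly all actives have a fitted effect of over 60% in size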
ELG1 unstim viab: affects unstimulated cell viability, ELG1 hit counter-screen | 900 compounds, 8% hits | Potency, µM (series often up to 45.9 µM), for inactives: top-dose activity change, negative = loss of viability, actives largely listed as cytotoxic | cell viability counter-screen, unstimulated, luminescence | AID 624252 | shares compounds with ELG1 DNA repair;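 also: compound exposure lasted 16 hours before reading; % is scaled to controls: 0 for no effect and ±100 for the full control effect; nearly all actives have a fitted effect of over 55% in size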
FLuc enzyme: inhibits purified firefly luciferase, counter-screen for ELG1 hits | shares compounds with ELG1 DNA repair | purified firefly luciferase, luminescence counter-screen | Potency, µM (top dose mostly 57.5 µM), for the others: at the highest dose activity, negative = inhibition, usual class: inhibitors | 350 compounds, 10% hits; also: % is scaled to controls: 0 for no effect and ±100 for the full control effect
* marks the source's active call; other numbers are inactive results; ? = inconclusive; nt = no result shown; ! = not confirmed by another sample. Calls follow the shape of the dose curve; as a rule, active = well fitted curve in the direction sought with a large enough effect; inconclusive = small, poorly fitted or top-dose-only effect, or another doubt; inactive = no such curve, though single readings can be large; an effect the other way counts as inactive or inconclusive. Potency is read from the fitted curve at half-maximal effect.

SMILES	ELG1 DNA repair	ELG1 genotox	SMN2 splice up	NPC1 promoter act	Rab9 prom act	FLuc counter	ELG1 FLuc counter	ELG1-Luc inh	ELG1 MMS Luc	ELG1 5-FU	ELG1 MMS cell	ELG1 unstim viab	FLuc enzyme
Cc1cc(C)c(S(=O)(=O)NCCc2csc3nc(-c4ccc(Cl)cc4)nn23)c(C)c1	nt	nt	nt	nt	nt	-9.0%	nt	nt	nt	nt	nt	nt	nt
CCc1ccc(NC(=O)Cc2ccc(OC)cc2)cc1	?	13.4%	?	18.5%	3.4%	?	nt	nt	nt	nt	nt	nt	nt
CCOc1ccc(C(=O)Nc2cc3c(cc2N2CCCC2)n(CC)c(=O)n3CC)cc1OCC	?	-3.8%	nt	-3.6%	-4.6%	3.5%	1.8%	15.8µM*	?	11.9%	?	?	-8.2%
CC(C)=CCN1CCN(Cc2cn(C(C)C)c3ccccc23)CC1CCO (configuration not stated)	-1.4%	-7.2%	nt	1.5%	-0.5%	-1.4%	nt	nt	nt	nt	nt	nt	nt
CCOc1ccccc1CNC(=O)c1cc2oc3ccccc3c2n1CC	?	-1.3%	?	1.2%	-0.6%	-8.3%	nt	nt	nt	nt	nt	nt	nt
CN(C)C(CNC(=O)c1cnc(Cl)c(Cl)c1)c1ccccc1 (configuration not stated)	?	-2.5%	nt	-5.6%	-5.2%	-0.8%	nt	nt	nt	nt	nt	nt	nt
CC1CCCCC1NC(=O)CN1C(=O)NC(C)(c2cc(F)ccc2F)C1=O (configuration not stated)	23.7%	1.0%	nt	1.2%	-6.5%	-0.3%	nt	nt	nt	nt	nt	nt	nt
CCCC(=O)N1CCc2cc(OC)c(OC)cc2C1COc1ccccc1OC (configuration not stated)	-8.1%	0.3%	nt	-2.5%	-4.3%	-3.0%	10.2%	8.89µM*	?	3.9%	?	-5.3%	-5.2%
COc1ccc2cnnc(SCC(=O)Nc3ccccc3)c2c1OC	?	1.3%	-13.6%	5.3%	-3.3%	-2.3%	nt	nt	nt	nt	nt	nt	nt
CCC1CCCCN1CCCNC(=O)c1ccc2nc(N3CCC(C)CC3)sc2c1 (configuration not stated)	?	0.164µM*	nt	-13.3%	-37.6%	?	102.2%	nt	nt	nt	nt	-11.8%	?
COc1cc2c(cc1OC)C1C(=O)c3c(O)cc4c(c3OC1CO2)C=CC(C)(C)O4 (configuration not stated)	nt	nt	-81.3%	nt	nt	nt	-3.7%	?	0.397µM*	-8.0%	0.397µM*	?	-3.4%
O=C(NC(=S)Nc1cccnc1)c1cccs1	?	7.1%	nt	11.0%	16.3%	?	nt	nt	nt	nt	nt	nt	nt
CCOC(=O)C1CCN(c2cc3c(cc2NC(=O)c2ccc(F)cc2)n(C)c(=O)n3C)CC1	2.31µM*	-6.5%	nt	16.7%	10.9%	4.5%	-12.4%	2.5µM*	14.1µM*	?	25µM*	25µM*!	-2.6%
COc1ccc(C(=O)N2CCc3cc(OC)c(OC)cc3C2c2ccc(OC)c(OC)c2)cc1OC (configuration not stated)	3.66µM*	3.5%	nt	0.6%	-1.0%	-2.9%	nt	?	15.4%	?	-12.8%	-19.0%	nt
COc1ccc(CNC(=O)C(c2ccco2)N(Cc2cccs2)C(=O)Cc2cccs2)cc1 (configuration not stated)	14.6µM*	-20.2%	2.9%	1.6%	-11.3%	3.6%	-17.1%	15.8µM*	15.8µM*	6.4%	-3.6%	-14.3%	-3.8%
O=C(Nc1ccc(F)cc1)C1CCC(CNc2c(N3CCCCC3)c(=O)c2=O)CC1 (configuration not stated)	0.1%	-3.0%	nt	-1.7%	-0.3%	5.1%	73.1%	?	6.5%	5.0%	-4.1%	-11.5%	-9.6%
COc1ccc(NC(=O)c2sc3nc(N4CCOCC4)c4c(c3c2N)CC(C)(C)OC4)cc1	0.411µM*	18.6%	nt	-4.1%	-0.1%	4.0%	3.9%	0.354µM*	15.3%	?	-6.5%	-0.5%	-9.1%
COc1cc(-c2noc(CN3CCN(c4ccccc4)CC3)n2)cc(OC)c1OC	nt	nt	26.1%	nt	nt	-0.2%	nt	nt	nt	nt	nt	nt	nt
Cc1cc(C)c(OCC(=O)N(Cc2ccc(N(C)C)cc2)Cc2ccco2)c(C)c1	nt	nt	-16.4%	nt	nt	-17.5%	nt	nt	nt	nt	nt	nt	nt
O=C1COc2ccc(C(=O)COC(=O)/C=C/c3cccc(F)c3)cc2N1	1.83µM*	1.4%	nt	-3.1%	-3.4%	-0.4%	nt	4.99µM*	16.9%	14.1%	-13.6%	-12.2%	nt
O=C(Cc1ccc(OCCCc2ccccc2)cc1)NO	nt	nt	nt	nt	nt	nt	nt	nt	nt	nt	nt	-1.3%	nt
Cc1noc(/C=C/c2ccco2)c1S(=O)(=O)N1CCC(C(=O)N(C)Cc2ccccc2)CC1	4.61µM*	-1.3%	-3.8%	-9.7%	-8.7%	7.6%	nt	3.15µM*	29.4%	?	-0.8%	-10.8%	nt
